10 molecules from PubChem BioAssay (Tox21) can be followed below.

Assay [1] in a line: qHTS assay for small molecules that induce genotoxicity in human embryonic kidney cells expressing luciferase-tagged ATAD5 (AID 651632). Note: nearly all actives have a fitted effect of over 15% in size. A digest of the protocol:
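Genotoxicity read-out via ATAD5-luciferase: HEK293T cells, 16 hr compound incubation at 37C, Amplite detection.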

A short description of assay [2]: qHTS assay for small molecules that induce genotoxicity in human embryonic kidney cells expressing luciferase-tagged ATAD5 - cell viability (AID 651634; calls by dose curve; note: nearly all actives have a fitted effect of over 25% in size; note: potency is the fitted concentration of half-maximal effect). A digest of the protocol:
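Live-cell protease activity (CellTiter-Fluor, fluorescence) indicates viability. HEK293T cells with luciferase-tagged ATAD5; 15.5 hr compound treatment at 37C.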
(In general: Quantitative high-throughput screening tests each substance at several concentrations.)

Assay [3] can be described thus: qHTS assay for small molecule disruptors of the mitochondrial membrane potential - cell viability (AID 720634; calls by dose curve;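 note: human HepG2 liver cancer cells; series mostly up to about 83 µM; nearly all actives have a fitted effect of over 20% in size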). A digest of the protocol:
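Human hepatoma HepG2 cells were treated for 1 hr with test chemicals, then given m-MPI dye and CellTiter-Glo. Cell viability reflects luminescence proportional to cellular ATP.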

A short description of assay [4]: qHTS assay for small molecule disruptors of the mitochondrial membrane potential (AID 720635). Note: potency is the fitted concentration of half-maximal effect. A digest of the protocol:
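HepG2 cells (2,000/well) attached overnight at 37C, then took compound for 1 hr at 37C, 5% CO2. Mito-MPS dye was added for 30 min; fluorescence was read at 490/535 nm (monomers) and 540/590 nm (aggregates).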

The nature of assay [5]: qHTS assay to test for compound auto fluorescence at 590 nm (red) in HepG2 cells (AID 720674). A digest of the protocol:
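Intrinsic compound fluorescence in the red window (Ex/Em 540/590 nm) is measured in attached HepG2 cells exposed for 1 hr, DMSO vehicle as baseline, benchmarked to Rose Bengal sodium.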

A short description of assay [6]: qHTS assay to test for compound auto fluorescence at 535 nm (green) in HepG2 cells (AID 720675).
Assay [7] can be described thus: qHTS assay to test for compound auto fluorescence at 460 nm (blue) in HEK293 cells (AID 720678). A digest of the protocol: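 Cells were seeded and left to adhere for 4-5 hr at 37C. Compounds were then pin-transferred. After an overnight incubation at 37C under 5% CO2, intrinsic fluorescence at 405/460 nm was measured and referenced to triamterene.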
Assay [8] in a line: qHTS assay to test for compound auto fluorescence at 590 nm (red) in HEK293 cells (AID 720679). A digest of the protocol:
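Each well held 2,000 HEK293 cells in medium containing 10% dialyzed FBS. Following 4-5 hr attachment at 37C, 23 nL test compound or DMSO was added; plates sat overnight, and red fluorescence (540/590nm) was recorded.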

Assay [9] in a line: qHTS assay to test for compound auto fluorescence at 535 nm (green) in HEK293 cells (AID 720680).
Assay [10] in a line: qHTS assay to test for compound auto fluorescence at 460 nm (blue) in HEK293 cell free culture (AID 720681). A digest of the protocol:
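Test compounds were pinned into cell-free culture medium (DMEM with 10% FBS) and fluorescence was read directly at Ex/Em 405/460 nm. Signals were expressed as fluorescence equivalents of triamterene, with DMSO vehicle as control.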

The nature of assay [11]: qHTS assay to test for compound auto fluorescence at 535 nm (green) in HEK293 cell free culture (AID 720682). A digest of the protocol:
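Measurement is a direct plate read of green fluorescence (485 nm in, 535 nm out) after compound addition to serum-supplemented DMEM lacking cells, with fluorescein used to express intensities.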

Assay [12] is described as follows: qHTS assay to test for compound auto fluorescence at 590 nm (red) in HEK293 cell free culture (AID 720683). A digest of the protocol: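 Tox21 10K library compounds were pinned into cell-free DMEM with 10% FBS and fluorescence was read at excitation 540 nm. Activity is expressed as Rose Bengal sodium equivalency.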
A short description of assay [13]: qHTS assay to test for compound auto fluorescence at 590 nm (red) in HepG2 cell free culture (AID 720684). A digest of the protocol:
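Red fluorescence (540 nm excitation, 590 nm emission) was measured after compound transfer into cell-free MEM supplemented with 10% FBS. Values are equivalencies against Rose Bengal sodium.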

Assay [14] in a line: qHTS assay to test for compound auto fluorescence at 460 nm (blue) in HepG2 cell free culture (AID 720685). A digest of the protocol: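 Compound (23 nL) or DMSO pinned into cell-free MEM with 10% FBS; blue fluorescence read at 405/460 nm excitation/emission, expressed as auto-fluorescence equivalency to triamterene.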
Assay [15] is described as follows: qHTS assay to test for compound auto fluorescence at 535 nm (green) in HepG2 cell free culture (AID 720686).
A short description of assay [16]: qHTS assay to test for compound auto fluorescence at 460 nm (blue) in HepG2 cells (AID 720687). A digest of the protocol: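 Cells (2,000/well in MEM with 10% FBS) attached overnight at 37 C, then were exposed to compound or DMSO for 1 hr at 37 C, 5% CO2. Fluorescence read at Ex/Em 405/460 nm, expressed as triamterene-equivalent signal.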
Assay [17] concerns the target Glucocorticoid receptor (Homo sapiens) (UniProt P04150). Kind of assay: qHTS assay to identify small molecule agonists of the glucocorticoid receptor (GR) signaling pathway (AID 720691; active = well fitted activation curve with a large enough effect in the signal ratio in the repeat runs, not every such curve was filed as active; the % refers to the signal ratio). A digest of the protocol: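 Beta-lactamase reporter activity, read as fluorescence intensity, was measured in GR-bla HeLa cells exposed to compounds for 18 h at 37 C and then loaded with LiveBLAzer B/G FRET substrate for 2 h at room temperature.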

Assay [18] shares this target. Kind of assay: qHTS assay to identify small molecule antagonists of the glucocorticoid receptor (GR) signaling pathway (AID 720692; active = well fitted inhibition curve with a large enough effect in the signal ratio in the repeat runs, not every such curve was filed as active; the % refers to the signal ratio; note: potency is the fitted concentration of half-maximal effect). A digest of the protocol:
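Fluorescence from cleaved LiveBLAzer B/G FRET substrate reports GRE-driven beta-lactamase in HeLa cells; compounds are tested against 5 nM dexamethasone (final) over 18 h at 37 C, substrate incubation 2 h at room temperature.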

Assay [19] in a line: qHTS assay for small molecule agonists of the p53 signaling pathway - cell viability (AID 651633; calls by dose curve;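 note: p53RE-bla HCT reporter cells with a stable beta-lactamase p53 reporter; series mostly up to about 83 µM; nearly all actives have a fitted effect of over 30% in size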). A digest of the protocol: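 p53RE-bla cells, seeded at 4,000 per well and rested 5 h at 37 C/5% CO2, received compounds in DMSO for 16 h at 37 C. CellTiter-Glo was then added, and luminescence was read after 30 min at room temperature to gauge cytotoxicity.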

A number with no mark means an inactive call. Records with an inconclusive call do not appear. Activity calls are given as the source filed them. Unless noted, calls come from the whole dose curve; as a rule, active = well fitted curve in the direction sought with a large enough effect in the repeat runs; inconclusive = weak or mixed curves; inactive = no such curve, though single readings can be large; an effect the other way counts as inactive or inconclusive.

Sequence of Glucocorticoid receptor (Homo sapiens) (P04150 whole entry, looked up): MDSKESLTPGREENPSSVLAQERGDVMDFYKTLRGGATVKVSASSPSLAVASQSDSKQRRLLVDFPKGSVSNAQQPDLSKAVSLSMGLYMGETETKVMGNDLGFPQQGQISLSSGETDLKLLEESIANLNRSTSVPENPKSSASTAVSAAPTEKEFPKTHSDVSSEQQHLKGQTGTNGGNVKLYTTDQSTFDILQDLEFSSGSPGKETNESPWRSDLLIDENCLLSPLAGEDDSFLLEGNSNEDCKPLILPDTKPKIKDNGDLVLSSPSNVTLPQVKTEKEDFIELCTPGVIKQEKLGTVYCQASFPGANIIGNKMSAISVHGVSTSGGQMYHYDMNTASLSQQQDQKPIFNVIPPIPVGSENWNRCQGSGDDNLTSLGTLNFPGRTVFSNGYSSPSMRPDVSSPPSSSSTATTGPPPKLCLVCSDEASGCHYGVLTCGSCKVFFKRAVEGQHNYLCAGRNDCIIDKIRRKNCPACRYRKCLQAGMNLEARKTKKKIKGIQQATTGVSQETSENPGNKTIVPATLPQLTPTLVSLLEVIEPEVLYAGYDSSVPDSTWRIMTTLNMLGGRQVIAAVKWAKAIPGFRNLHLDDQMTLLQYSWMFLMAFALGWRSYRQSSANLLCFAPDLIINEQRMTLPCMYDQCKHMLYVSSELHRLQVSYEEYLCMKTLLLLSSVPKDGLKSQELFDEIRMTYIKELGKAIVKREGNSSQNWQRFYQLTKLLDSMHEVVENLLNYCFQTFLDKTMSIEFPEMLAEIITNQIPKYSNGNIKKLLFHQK

With `COC(=O)C1=C(C)NC(C)=C(C(=O)OCC(C)=O)C1c1ccccc1[N+](=O)[O-]` (stereo not drawn), the Potency result in assay [1], in assay [3], in assay [7], in [10], in assay [14] and in assay [16] was “inactive” in each case. Moreover, the Potency result in [17] was “inactive”. Also, the results for the Potency in assay [2], in [4] and in [18] were 23.7 µM (active), 9.44 µM (active) and 21.3 µM (active), respectively. Moreover, the molecule was classed as inactive in assay [5], in assay [6], in assay [8], in assay [9], in assay [11] and in [12]. Moreover, the molecule was classed as inactive in assay [13] and in assay [15].
For the molecule `CCCCCCCCN(C)CCCCCCCC`, the Potency result in [1], in assay [19], in assay [2], in assay [3], in [7] and in [10] was “inactive” in each case. Further, the Potency result in assay [14], in assay [16] and in assay [18] was “inactive” throughout. In addition, the molecule was classed as inactive in assay [5], in assay [6], in assay [8], in assay [9], in [11] and in assay [12]. Besides, in assay [15], the outcome was inactive.
For the molecule `CCN(CC)S(=O)(=O)c1ccc(C(=O)O)cc1`, the Potency result in assay [1], in [19], in [2], in assay [3], in assay [7] and in assay [10] was “inactive” throughout. Besides, the Potency result in assay [14], in assay [16], in assay [17] and in [18] was “inactive” throughout. The result in [5], in assay [6], in assay [8], in [9], in [11] and in assay [12] was inactive. Besides, the result in assay [15] was inactive.
On to `CCOC(=O)Cn1c(=O)sc2cccc(Cl)c21`, for which the Potency result in assay [1], in [19], in assay [2], in assay [3], in [10] and in assay [14] was “inactive” throughout. Also, in assay [16], the Potency result was “inactive”. Besides, the molecule was classed as inactive in [5], in assay [6], in assay [8], in assay [9], in [11] and in assay [12]. Besides, in assay [15], the call was inactive.
Regarding `O=C(O)Cc1cc(I)c(Oc2cc(I)c(O)c(I)c2)c(I)c1`, the Potency result in [1], in assay [3], in assay [7], in [10], in assay [14] and in assay [16] was “inactive” throughout. Also, in assay [17], the Potency result was “inactive”. Further, the result in assay [6], in assay [8], in assay [9], in assay [11], in assay [12] and in [13] was inactive. Moreover, the molecule was called inactive in assay [15]. In addition, in assay [18], the Potency is 10.7 µM (active).
`NC(=O)c1c(Cl)cccc1Cl`: the Potency result in assay [1], in assay [2], in [3], in [7], in [10] and in assay [14] was “inactive” each time. Further, the Potency entry in assay [16] was “inactive”. The molecule was called inactive in assay [5], in assay [6], in assay [8], in [9], in assay [11] and in assay [12]. In addition, the result in assay [13] and in assay [15] was inactive.
On to `CC1(C)SC(C)(C)SC(C)(C)S1`, for which the Potency result in assay [1], in assay [2], in assay [3], in assay [4], in [7] and in assay [10] was “inactive” in each case. The Potency result in assay [14] and in assay [16] was “inactive” throughout. Further, the molecule was classed as inactive in [6], in assay [8], in assay [9], in assay [11], in [12] and in [13]. Also, in [15], the outcome was inactive.
For the molecule `O=C(O)c1ccccc1-c1ccc(C(F)(F)F)cc1`, the Potency entry in [1], in assay [2], in [3], in assay [7], in [10] and in assay [14] was “inactive” each time. For the same molecule, the Potency result in assay [16] and in [18] was “inactive” in each case. Further, the call in assay [6], in assay [8], in assay [9], in assay [11], in assay [12] and in [13] was inactive. Besides, in [15], the result was inactive.
In the case of `CN(C)C(=O)Nc1ccccc1`, the Potency result in assay [1], in [2], in assay [3], in [10], in [14] and in assay [16] was “inactive” in each case. For the same molecule, the call in assay [5], in assay [6], in assay [8], in assay [9], in [11] and in [12] was inactive. Moreover, the molecule was classed as inactive in assay [13] and in [15].
`CCC(C)(C)C1CCC(OC)CC1` (stereo not drawn): the Potency result in [1], in [2], in assay [3], in assay [7], in assay [10] and in assay [14] was “inactive” each time. Also, the Potency result in assay [16] was “inactive”. For the same molecule, the result in [5], in [6], in assay [8], in assay [9], in assay [12] and in assay [13] was inactive. Further, the outcome in assay [15] was inactive.
